In the supplement of paper PMC13380429:

System: Vero E6 infected with SARS-CoV-2
Test: inhibition of SARS-CoV-2 cytopathic effect; higher = more antiviral protection, active = above 15
Conditions: 48 h

Measured: inhibition of SARS-CoV-2 cytopathic effect

O=C(O)CCC(=O)O [succinic-acid]
inactive: 1 nM -0.06% | 8.33 nM -1.83% | 100 nM -1.13% | 833.33 nM -0.66% | 10000 nM 2.3%

Cc1ccc(S(=O)(=O)c2ccc([N+](=O)[O-])o2)cc1
inactive: 1 nM 0.14% | 8.33 nM 0.39% | 100 nM 2.55% | 833.33 nM 13.5% | 10000 nM -21.6%

Cc1cccc(C(=O)O)c1O [hydroxytoluic-acid]
inactive: 1 nM -9.06% | 8.33 nM -7.41% | 100 nM -5.24% | 833.33 nM -2.47% | 10000 nM -10.5%

CN(C)CCN1C(=O)c2cccc3cc(NC(N)=O)cc(c23)C1=O [unbs-5162]
inactive: 1 nM -0.12% | 8.33 nM 4.76% | 100 nM 2.53% | 833.33 nM 0.4% | 10000 nM -2.03%

CNC(=O)c1ccc2c(c1)S(=O)(=O)c1ccccc1C2=O
inactive: 1 nM 0.15% | 8.33 nM 0.66% | 100 nM 1.63% | 833.33 nM -1.32% | 10000 nM -0.42%

CCC(C/C=C/c1ccccc1)(c1ccccc1)N(C)CC1CC1 (stereo not given) [igmesine]
inactive: 1 nM -0.08% | 8.33 nM 0.01% | 100 nM -2.22% | 833.33 nM -1.63% | 10000 nM 6.93%

CC(C)(Oc1ccc(C2CC2(Cl)Cl)cc1)C(=O)O (stereo not given) [ciprofibrate]
inactive: 1 nM -2% | 8.33 nM 1.09% | 100 nM -0.52% | 833.33 nM -2.34% | 10000 nM -4.5%

CC/C(=C(/c1ccc(/C=C/C(=O)O)cc1)c1ccc2[nH]ncc2c1)c1ccc(F)cc1Cl
inactive: 1 nM 4.17% | 8.33 nM -1.18% | 100 nM -1.84% | 833.33 nM 0.21% | 10000 nM -0.85%

Sc1ncnc2nc[nH]c12 [mercaptopurine]
inactive: 1 nM -0.65% | 8.33 nM 1.59% | 100 nM 2.14% | 833.33 nM 1.92% | 10000 nM 0.56%

CCCN1CCO[C@@H]2c3cc(O)ccc3OC[C@H]21
inactive: 1 nM -1.91% | 8.33 nM -3.42% | 100 nM 2.39% | 833.33 nM -0.35% | 10000 nM -2.98%

CCc1cc2c(cc1CC)CC(NC[C@H](O)c1ccc(O)c3[nH]c(=O)ccc13)C2 [indacaterol]
inactive: 1 nM -4.02% | 8.33 nM -0.7% | 100 nM -0.83% | 833.33 nM -1.99% | 10000 nM -2.01%

O=C(O)CCNC(=O)c1ccccc1 [betamipron]
inactive: 1 nM -2.23% | 8.33 nM -0.21% | 100 nM 0.07% | 833.33 nM -1.91% | 10000 nM -2.18%

O[C@H]([C@H](O)[C@@H]1CO1)[C@H]1CO1 [dianhydrogalactitol]
inactive: 1 nM -0.61% | 8.33 nM -1.52% | 100 nM -3.41% | 833.33 nM 0.41% | 10000 nM 2.5%

Cc1cc(-c2ccc(CC(=O)Nc3ccc(-c4cccnc4)cc3)cc2)ccn1
inactive: 1 nM -2.73% | 8.33 nM -2.58% | 100 nM -2.93% | 833.33 nM 4.57% | 10000 nM 7.2%

Cc1cccc(NC(=O)c2ccc(C(F)(F)F)cc2C(=O)O)n1
inactive: 1 nM 0.74% | 8.33 nM 0.28% | 100 nM 1.41% | 833.33 nM 0.88% | 10000 nM 2.54%

COC(=O)C1=C(C)NC(C)=C([N+](=O)[O-])[C@@H]1c1ccccc1C(F)(F)F (racemic)
inactive: 1 nM 2% | 8.33 nM -0.15% | 100 nM -1.34% | 833.33 nM 2.63% | 10000 nM 4.88%

CCc1cnc(N2CCC(c3nc(COc4ccc(-n5cnnn5)cc4)cs3)CC2)nc1
inactive: 1 nM 1.55% | 8.33 nM -3.29% | 100 nM -4.15% | 833.33 nM -3.29% | 10000 nM 0.22%

Nc1ccc(C(=O)O)c(O)c1 [aminosalicylate]
inactive: 1 nM -3.85% | 8.33 nM -0.82% | 100 nM -0.9% | 833.33 nM 0.11% | 10000 nM 0.97%

CN(C)CCN(Cc1cccs1)c1ccccn1 [methapyrilene]
inactive: 1 nM -0.83% | 8.33 nM -2.49% | 100 nM -1.39% | 833.33 nM -3.33% | 10000 nM -1.68%

Nc1nc2cc(-c3ccc4ncc(C(=O)N5CCOCC5)n4c3)ccc2o1
inactive: 1 nM 0.78% | 8.33 nM 5.87% | 100 nM 4.68% | 833.33 nM 3.05% | 10000 nM -2.33%

NC(=O)Cc1cccc(C(=O)c2ccccc2)c1N [nepafenac]
inactive: 1 nM -0.09% | 8.33 nM 1.07% | 100 nM -0.56% | 833.33 nM -1.36% | 10000 nM -2.65%
